The values that follow come from PubChem BioAssay.

Several values for one entry are separate records, joined by “and”; a condition that tells them apart may be missing. Identical values can stand only once. Activity calls are given as the source filed them. Unless noted, the rule behind the calls is not given here.

A short description of test [1]: compounds altering circadian rhythm period length – cell-based, LOPAC library, luminescence reporter (AID 2774).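 Note: values are relative to mean of DMSO wells on each plate.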 The following applies: circadian reporter cells, at 7 µM, actives lie on both sides.
Test [2] in a line: compounds altering viability of human ES cells (AID 493140).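 Note: cells exposed to compounds for four days before counting.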 The following applies: human embryonic stem cell survival screen; stronger effect = higher value.
For test [3], the system named is Hepatitis C virus NS3 helicase. The test is described as follows: blockers of NS3h binding to ssDNA – biochemical, fluorescence polarization, LOPAC1280 library, primary screen (AID 687035; in the data active = inhibition above about 37%). The following applies: Purified HCV NS3 helicase, Cy5-dT15 ssDNA binding fluorescence polarization; stronger effect = higher value; concentration not given here. (In general: Polarisation of emitted light reports the rotation of a fluorescent probe.)

The nature of test [4]: compounds altering Cy5-DNA-NS3h complex signal – biochemical, LOPAC1280, artefact control for HCV NS3 helicase inhibitor project (AID 687037). The following applies: Cy5-DNA-NS3h complex fluorescence interference counterscreen. (In general: The purpose of a counterscreen is to sort out artefacts and off-target activity.)
The nature of test [5]: Wnt pathway potentiators raising nuclear beta-catenin – imaging, WNT3A-conditioned medium, mouse C2C12, NPC library, primary screen (AID 1117326; in the data active = nuclear beta-catenin stimulation mostly above about 4.2%, no sharp cut-off; inactive = mostly below about 10%). The following applies: stronger effect = higher value.
A short description of test [6]: P. berghei load reduction in hepatocytes – cell-based, HepG2, luciferase luminescence, HepG2 viability, primary screen (AID 624349; in the data active = parasite load remaining mostly below about 12%, no sharp cut-off; inactive = mostly above about 10%;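 note: 100% = mean of DMSO negative control wells on the same plate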). The following applies: P. berghei liver stage in HepG2, luciferase luminescence, concentration not given here; parasite load remaining: stronger effect = lower value; viability: measured here: HepG2 viability without parasites.
The nature of test [7]: signal quenchers or enhancers, Cy5 substrate/SSB – biochemical, NIH Clinical Collection, E. coli SSB, artefact control for HCV NS3 helicase inhibitor project (AID 743268). The following applies: Cy5-oligo bound E. coli SSB, fluorescence interference.
In test [8] the test system is Hepatitis C virus NS3 helicase. The test is described as follows: blockers of NS3h binding to DNA – biochemical, fluorescence polarization, NIH Clinical Collection, primary screen (AID 743270). The following applies: NS3 helicase binding to Cy5-dT15 DNA, stronger effect = higher value, concentration not given here.
In test [9] the target is Single-stranded DNA-binding protein (Escherichia coli (strain K12)) (UniProt P0AGE0). Nature of the test: SSB-ssDNA binding inhibitors – biochemical, fluorescence polarization, NIH Clinical Collection, counter-screen for HCV NS3 helicase inhibitor project (AID 743271; in the data active = inhibition above about 28%). The following applies: E. coli SSB-DNA binding, stronger effect = higher value, concentration not given here.
The nature of test [10]: compounds distorting NS3 helicase fluorescence signal – biochemical, NIH Clinical Collection, artefact control for HCV NS3 helicase inhibitor project (AID 743272).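 Note: HCV NS3 helicase with a Cy5 labelled single stranded DNA probe.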 The following applies: fluorescence interference counterscreen, HCV NS3 helicase assay; stronger effect = lower value.
The test system of test [11] is Neuropilin-2 / VEGF-C interaction (human). The test is described as follows: small molecules blocking Neuropilin-2/VEGF-C interaction – biochemical, microplate binding format, z-score (AID 743281). The following applies: microplate NRP2/VEGF-C binding assay; stronger effect = lower value.

As to `CCOC(=O)C1=C(C)NC(C)=C(C(=O)OC)C1c1cccc(Cl)c1Cl` (configuration not stated), the period change in [1] was -0.06 h (inactive). Further, the survival in test [2] is 15.7 (inactive). Also, in test [3], the inhibition was -1% (inactive). Besides, the fluorescence ratio (interference) in [4] is 1 (inactive). For the same compound, the nuclear beta-catenin stimulation is 35.8% (inactive) in [5] (at 10 µM) and 7.4% in test [5] (stimulation, at 2 µM).
For the compound `O=C(c1ccc(F)cc1)C1CCN(CCn2c(=O)[nH]c3ccccc3c2=O)CC1`, the period change in test [1] was 0 h (inactive). Further, in test [2], the survival was 12.7 (inactive). In [3], the inhibition is 2% (inactive). In addition, the fluorescence ratio (interference) in test [4] was 1 (inactive). The nuclear beta-catenin stimulation in [5] (at 10 µM) is 0.6% (inactive); in [5] (stimulation, at 2 µM), -1.2%.
For the compound `CCCCNc1c(C(=O)OCC)c(C)nc2c1cnn2CC`, in test [1], the period change is 0.105 h (inactive). The survival in test [2] is 17.3 (inactive). In [6], the parasite load remaining was 80.1% (inactive) and the viability worked out at 77.6%. Also, the inhibition in [3] was -5% (inactive). In addition, the fluorescence ratio (interference) in test [4] is 1 (inactive). Besides, in test [5] (at 10 µM), the nuclear beta-catenin stimulation is -0.5% (inactive). The nuclear beta-catenin stimulation in test [5] (stimulation, at 2 µM) is 1.7%.
`CC(=O)O[C@]1(C(C)=O)CC[C@H]2[C@@H]3C=C(Cl)C4=CC(=O)[C@@H]5C[C@@H]5[C@]4(C)[C@H]3CC[C@@]21C`: the period change in test [1] is 0.03 h (inactive). The parasite load remaining in test [6] is 8.85% (inactive). Also, in [6], the viability came to 69%. In addition, the inhibition in test [3] is -1% (inactive). The fluorescence ratio (interference) in test [4] was 0.9 (inactive). Further, the nuclear beta-catenin stimulation in test [5] (at 10 µM) is 1.2% (inactive); in [5] (stimulation, at 2 µM), 1.7%.
In the case of `COC(=O)Nc1nc2ccc(C(=O)c3cccs3)cc2[nH]1`, in test [1], the period change was -0.58 h (inactive). Also, the survival in [2] is 1.17 (inactive). In test [3], the inhibition was -5% (inactive). Moreover, the fluorescence ratio (interference) in [4] is 0.9 (inactive). Also, the nuclear beta-catenin stimulation in test [5] (at 10 µM) is 80.4% (active); in test [5] (stimulation, at 2 µM) it was 81.3%.
Consider `CC(=O)OC(C)C[N+](C)(C)C` (configuration not stated), for which the period change in test [1] is -0.04 h (inactive). In addition, in test [2], the survival is 1.33 (inactive). Further, in test [6], the parasite load remaining was 94% (inactive) and 73.8% (inactive) and 58% (inactive); the viability was 94.5% and 73.8% and 92.8%. Further, the inhibition in test [3] was -2% (inactive). Moreover, the fluorescence ratio (interference) in test [4] is 0.9 (inactive). The nuclear beta-catenin stimulation in [5] (at 10 µM) was 1.5% (inactive). In test [5] (stimulation, at 2 µM), the nuclear beta-catenin stimulation turned out to be 3.2%.
For the compound `NC(N)=Nc1nc(CSCC/C(N)=N/S(N)(=O)=O)cs1`, in test [1], the period change is -0.03 h (inactive). For the same compound, the survival in [2] was 16.5 (inactive). Also, the values for the fluorescence ratio in [7] and in test [10] were 0.96 (inactive) and 0.9 (inactive), respectively. Moreover, the inhibition is 3.56% (inactive) in [8] and 6.83% (inactive) in test [9]. Moreover, the z-score in test [11] was -0.254 (inactive). The nuclear beta-catenin stimulation in test [5] (at 10 µM) is 0.9% (inactive); in test [5] (stimulation, at 2 µM) it was -1.4%.
Consider `C[C@H]1O[C@@H](n2cc(F)c(=O)[nH]c2=O)[C@H](O)[C@@H]1O`, for which the period change in test [1] is -0.1 h (inactive). Further, in test [6], the parasite load remaining was 43.4% (inactive) and the viability is 83%. Moreover, in test [3], the inhibition is -1% (inactive). Also, the fluorescence ratio (interference) in [4] was 1 (inactive). The nuclear beta-catenin stimulation in test [5] (at 10 µM) is 1.3% (inactive). Further, the nuclear beta-catenin stimulation in test [5] (stimulation, at 2 µM) was 0.4%.
Regarding `CCOC(=O)C1=C[C@]2(CC)CCCN3CCc4c(n1c1ccccc41)[C@@H]32`, in test [1], the period change was 0 h (inactive). The survival in test [2] was 5.33 (inactive). In test [3], the inhibition was -2% (inactive). Besides, the fluorescence ratio (interference) in test [4] was 1 (inactive). The nuclear beta-catenin stimulation was 0.9% (inactive) in [5] (at 10 µM) and -0.3% in test [5] (stimulation, at 2 µM).
For `COc1cc(-c2ccc(=O)[nH]n2)ccc1OC(F)F`, the period change in [1] was -0.1 h (inactive). Moreover, the survival in test [2] is 1.92 (inactive). Further, the parasite load remaining in [6] is 107% (inactive) and 103% (inactive) and 31.7% (inactive). Moreover, the viability in [6] is 78.6% and 72.5%. The figures for the fluorescence ratio in test [7] and in [10] were 0.99 (inactive) and 0.94 (inactive), respectively. Also, the inhibition was -2.77% (inactive) in [8] and -0.87% (inactive) in [9]. In addition, in test [11], the z-score was -0.623 (inactive). The nuclear beta-catenin stimulation in test [5] (at 10 µM) was 2% (inactive); in [5] (stimulation, at 2 µM) it was 0.9%.
Consider `CO[C@@]1(NC(=O)CSCC#N)C(=O)N2C(C(=O)O)=C(CSc3nnnn3C)CS[C@@H]21`, for which the period change in [1] was -0.07 h (inactive). In addition, the survival in test [2] was 4.83 (inactive). Further, in test [6], the parasite load remaining was 86% (inactive) and the viability amounted to 102%. In addition, the inhibition in test [3] is -5% (inactive). Moreover, in test [4], the fluorescence ratio (interference) is 1 (inactive). Besides, in test [5] (at 10 µM), the nuclear beta-catenin stimulation was 0.4% (inactive). The nuclear beta-catenin stimulation in test [5] (stimulation, at 2 µM) was found to be 0.7%.
In the case of `Cc1scc2c1N(C(=O)CN1CCN(C)CC1)c1ccccc1NC2=O`, the period change in test [1] is 0.165 h (inactive). Further, the survival in test [2] was 11.3 (inactive). Further, the parasite load remaining in [6] is 42.9% (inactive) and 96% (inactive) and 50.1% (inactive). Moreover, the viability in test [6] was 49.7% and 86.8% and 142%. In test [3], the inhibition is -3% (inactive). Besides, in [4], the fluorescence ratio (interference) was 1 (inactive). Further, the nuclear beta-catenin stimulation was 1% (inactive) in test [5] (at 10 µM) and 1.6% in test [5] (stimulation, at 2 µM).
On to `c1cnc(N2CCN(Cc3ccc4c(c3)OCO4)CC2)nc1`, for which, in test [1], the period change is -0.05 h (inactive). The survival in [2] is 3.67 (inactive). Also, the parasite load remaining in test [6] was 105% (inactive) and 100% (inactive) and 31.2% (inactive). In addition, the viability in test [6] is 78.5% and 71.3% and 101%. Further, the inhibition is -1% (inactive) in test [3], -5.94% (inactive) in [8] and -0.87% (inactive) in test [9]. In addition, the fluorescence ratio (interference) in test [4] was 1 (inactive). In addition, the values for the fluorescence ratio in [7] and in [10] were 1.01 (inactive) and 0.96 (inactive), respectively. For the same compound, in test [11], the z-score is -0.0568 (inactive). The nuclear beta-catenin stimulation in test [5] (at 10 µM) was 0.7% (inactive); in test [5] (stimulation, at 2 µM), 4.1%.
`NC(N)=NC(=O)Cc1c(Cl)cccc1Cl`: in test [1], the period change is 0.09 h (inactive). Further, in test [2], the survival was 7.33 (inactive). Further, in test [6], the parasite load remaining is 29.4% (inactive) and 52.8% (inactive) and 54.1% (inactive); the viability was 118% and 76.4% and 154%. In addition, the inhibition in test [3] was 1% (inactive). Besides, in test [4], the fluorescence ratio (interference) was 1 (inactive). For the same compound, the nuclear beta-catenin stimulation in test [5] (at 10 µM) is -0.4% (inactive). For the same compound, the nuclear beta-catenin stimulation in test [5] (stimulation, at 2 µM) is 2.6%.
As for `CC(C)NCC(O)COc1ccc(CCOCC2CC2)cc1` (configuration not stated), the period change in test [1] is 0.03 h (inactive). Moreover, the survival in test [2] is 8.33 (inactive). Besides, the inhibition in [3] was -6% (inactive); in test [8], 5.94% (inactive); in [9], 3.75% (inactive). In test [4], the fluorescence ratio (interference) was 0.9 (inactive). For the same compound, the fluorescence ratio in test [7] was 1.03 (inactive); in [10] it was 0.95 (inactive). Further, the z-score in test [11] is -0.0183 (inactive). In addition, the nuclear beta-catenin stimulation in test [5] (at 10 µM) is 3.6% (inactive); in [5] (stimulation, at 2 µM) it was 3.7%.

What is called inhibition is the relative decrease from the control value, in per cent. The viability is a read-out of living cells in per cent, often relative to untreated cells.
